Screening data from PubChem BioAssay.
CSC inhib = cancer stem cell inhibition | cancer stem cell-like cells viability, luminescence | inhibition, % at 7.5 µM | 300,000 compounds, 1.1% hits; in the data active means inhibition above about 75%; tested in HMLE shEcad cells
Gli-Sufu block = antagonists of Gli-Sufu signaling | Sufu-KO-LIGHT fibroblasts, Gli luciferase reporter luminescence | inhibition, % at 5 µM | 340,000 compounds, 0.74% hits | AID 588413;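 active means inhibition above about 55%, limit read from the data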;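 further: 0% = DMSO-treated cells and 100% = wells with medium but no cells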
Mdm2 MdmX PPI = human Mdm2/MdmX binding inhibition. 330,000 compounds, 3% hits. AID 485346. inhibition, % at 8 µM. O15151+Q00987. SaOS-2 split-luciferase Mdm2/MdmX complementation, luminescence;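 active means inhibition of at least 50% at 8 µM in the primary screen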
Target sequence (O15151 whole entry, looked up): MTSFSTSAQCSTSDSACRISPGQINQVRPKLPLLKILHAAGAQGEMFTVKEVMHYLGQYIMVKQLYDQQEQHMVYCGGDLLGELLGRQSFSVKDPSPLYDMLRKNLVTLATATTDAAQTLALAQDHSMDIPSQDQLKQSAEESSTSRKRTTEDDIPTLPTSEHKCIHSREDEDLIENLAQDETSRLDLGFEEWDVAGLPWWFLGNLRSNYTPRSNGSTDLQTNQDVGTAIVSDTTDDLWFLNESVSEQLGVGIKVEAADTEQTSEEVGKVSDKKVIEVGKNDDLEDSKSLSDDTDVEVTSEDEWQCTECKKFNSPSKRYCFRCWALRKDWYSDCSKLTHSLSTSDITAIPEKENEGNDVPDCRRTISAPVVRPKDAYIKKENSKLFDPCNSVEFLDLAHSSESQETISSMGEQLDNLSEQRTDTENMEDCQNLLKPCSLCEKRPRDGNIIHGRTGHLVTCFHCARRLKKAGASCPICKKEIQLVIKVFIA
Target sequence (Q00987 whole entry, looked up): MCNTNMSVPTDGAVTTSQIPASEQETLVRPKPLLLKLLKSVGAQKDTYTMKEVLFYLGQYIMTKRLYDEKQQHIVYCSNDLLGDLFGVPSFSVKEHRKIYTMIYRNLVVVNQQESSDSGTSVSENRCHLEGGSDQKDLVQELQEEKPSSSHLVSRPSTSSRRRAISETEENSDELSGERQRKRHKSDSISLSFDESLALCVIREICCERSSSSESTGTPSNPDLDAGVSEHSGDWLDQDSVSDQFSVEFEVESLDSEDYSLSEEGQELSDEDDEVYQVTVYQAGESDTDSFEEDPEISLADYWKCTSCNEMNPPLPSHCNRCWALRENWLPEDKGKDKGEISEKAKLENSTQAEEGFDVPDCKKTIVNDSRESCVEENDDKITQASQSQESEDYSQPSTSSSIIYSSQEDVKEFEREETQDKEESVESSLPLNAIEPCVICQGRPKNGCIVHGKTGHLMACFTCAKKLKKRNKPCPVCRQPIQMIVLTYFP
Beta cell apopt = beta cell apoptosis inhibition; 300,000 compounds, 0.8% hits; AID 435005; INS-1E cytokine-induced death, ATP luminescence, 48 h; percent of positive-control rescue, neutral wells zero; protection from apoptosis, % (test concentration not listed);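 active means Every replicate reaches about 75%, or at least half do and their mean reaches it too, limit read from the data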;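 further: 0% = cytokine-treated negative control wells and 100% = positive control rescue; higher means more ATP so stronger rescue from cytokine killing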
GRIN3A LBD mod = NR3A (human) ligand-binding domain modulation; NR3A LBD differential scanning fluorimetry, Tm shift; 0% = protein alone, 100% = glycine-bound protein; Tm shift relative to glycine control, % at 25 µM; 340,000 compounds, 2.5% hits; AID 1259313;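 active means melting temperature shift of at least 10% of the positive control shift, at one fixed dose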
MPTP block = inhibitors of mitochondrial permeability transition pore. isolated mouse mitochondria, Ca2+ swelling absorbance, 30 min. inhibition, % at 10 µM. 360,000 compounds, 1.4% hits;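 active means inhibition of 50% or more, scaled per plate between neutral and stimulator controls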;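 further: 0% = DMSO wells given calcium and 100% = 1 mM EGTA wells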
Gli antag conf = Gli-SUFU antagonism confirmation, single concentration. Sufu-KO-LIGHT cells, Gli luciferase reporter, luminescence. AID 602428. 2,500 compounds, 40% hits. shares compounds with Gli-Sufu block. inhibition, % at 5 µM;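 active means mean inhibition at 5 µM reaching about 45%, limit read from the data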;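 further: plate controls were DMSO-treated cells for no effect and wells lacking cells for full effect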
Gli cytotox = counter-screen for Gli-SUFU antagonists: cytotoxicity; shares compounds with Gli-Sufu block; Sufu-KO-LIGHT cells cytotoxicity, ATP luminescence; cytotoxicity, % at 5 µM; 2,500 compounds, 32% hits; AID 651994;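 active means mean cytotoxicity at 5 µM above about 25%, limit read from the data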;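 further: cells exposed to compound overnight for roughly 16 to 18 hours; plate controls were DMSO wells with cells for no effect and medium without cells for full effect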
Wnt3a cs = Wnt3a reporter inhibition counter-screen; shares compounds with Gli-Sufu block; Wnt-LIGHT cells, Wnt3a-driven luciferase reporter, luminescence; inhibition, % at 6.25 µM; 2,500 compounds, 20% hits; AID 651995;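 active means mean inhibition above about 25%, limit read from the data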
Active calls of the source: *; . = not tested or not shown. In the library only some 6.6% were active in any assay of this set; here they are far more common.

SMILES	CSC inhib	Gli-Sufu block	Mdm2 MdmX PPI	Beta cell apopt	GRIN3A LBD mod	MPTP block	Gli antag conf	Gli cytotox	Wnt3a cs
COc1ccc(OCC(O)Cn2c(=N)n(CCN3CCOCC3)c3ccccc32)cc1 (stereo not drawn)	6	63*	17	1	-1	-1	18	17	-19
Cc1cc(C)c(OCC(=O)Nc2ccc(S(=O)(=O)N3CCCC3)cc2)c(C)c1	-11	98*	19	3	-3	0	20	25*	-23
COC(=O)c1ccc(Oc2cc(C)nc(-n3nc(C)cc3C)n2)cc1	55	52	.	17	-1	-1	64*	60*	18
O=C(N[C@@H]1C/C=C\C[C@H](CC(=O)N(CCO)Cc2ccccc2)C(=O)N[C@@H](Cc2c[nH]c3ccccc23)COC1=O)OCC1c2ccccc2-c2ccccc21	9	53	23	23	-4	0	57*	22	-30
COc1ccc(-c2csc3ncnc(N4CCN(c5ccccc5OC)CC4)c23)cc1	22	-4	21	18	-2	0	.	.	.
CC(C)(C)C1(O)CC(C(F)(F)F)=NN1C(=O)Cc1ccc([N+](=O)[O-])cc1 (stereo not drawn)	-7	5	16	.	-2	2	.	.	.
CCNc1nc(CN2CCCCC2)nc2scc(-c3ccccc3)c12	18	69*	31	41	-1	5	56*	18	-32
CN1OC[C@@H]2CN(C(=O)c3cccc4ccccc34)[C@H](c3ccccc3Br)C[C@@H]21	.	.	.	.	.	-1	.	.	.
COc1ccc(CCC(=O)Nc2ccccc2C(F)(F)F)cc1	-13	-3	14	1	-1	0	.	.	.
COc1ccccc1N(CC(=O)NCCSCc1cccc(C)c1)S(=O)(=O)c1ccccc1	-2	15	33	0	1	0	.	.	.
CCOCCCNC(=O)C(NC(=O)c1ccc(NC(C)=O)cc1)c1ccc(C)cc1 (stereo not drawn)	-7	96*	-25	-6	-15	1	14	1	4
Cc1cc(C)nc(SCC(=O)c2ccc(F)cc2F)n1	-1	-7	17	3	1	-2	.	.	.
O=S(=O)(c1ccc(F)cc1)N1CCN(c2ccc(-c3ccccc3)nn2)CC1	-9	2	30	-1	-4	2	.	.	.
CCCC(C)C(=O)Nc1ccccc1C(=O)OCC (stereo not drawn)	-9	100*	9	2	6	2	1	20	-7
O=C(O)c1cc2c(N3CCC(Cc4ccccc4)CC3)ncnc2s1	2	2	17	-6	0	-1	.	.	.
O=c1cc(CSc2nnc(-c3cccs3)n2Cc2ccccc2)nc2sc3ccccc3n12	-5	62*	26	68	-2	7	57*	33*	37*
COc1cccc(NC(=O)CNC(=O)c2ccc(C)o2)c1	-12	5	26	-10	-1	-1	.	.	.
CCn1nc(C)c(CN2CCCC(C(=O)c3cccc(OC(C)C)c3)C2)c1C (stereo not drawn)	3	71*	33	25	2	41	33	20	40*
CCOc1ccc(C(=O)O/N=C(\N)c2ccccn2)cc1OCC	-11	-44	48	-5	0	-2	.	.	.
CCOCCOC(=O)c1ccc(NC(=O)c2cc3ccccc3o2)cc1	.	-25	.	.	1	1	.	.	.
CCN(CC)C1=CC(=[N+]2CCCC2)CC(C)(C)C1	13	79*	18	46	-2	49	82*	32*	48*
COc1ccc(/C=N/n2c(=O)[nH]c3c([nH]c4ccc(C)cc43)c2=O)cc1CN1CCOCC1	.	-4	.	.	-1	-1	.	.	.
Cc1onc(-c2ccccc2)c1C(=O)OCC(=O)Nc1ccc(Cl)cc1	19	-4	-1	-2	2	8	.	.	.
CCCCCCCN1C2=NCCCN2c2ccccc21	.	59*	31	16	-1	0	41	4	16
